Measurements as given in PubChem BioAssay (EPA / NIEHS).
Several values for one entry are separate records, joined by “and”; a condition that tells them apart may be missing. Equal entries are not always repeated. Where a structure was tested more than once in an assay, its records may differ in their call. Activity calls are given as the source filed them. The calls were made as follows: active = hit-call score of the fitted dose curve at least 0.9, where 1 is the maximum; inactive = score below 0.9.

Assays:
[1] = APR_HepG2_CellLoss_1hr: Apredica 1-hour HepG2 Assay for Cell Loss (AID 2282668); conditions: high-content imaging;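 also: curves fitted both ways against DMSO so gain or loss of cells counts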
In short: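 Cell number comes from high-content imaging of Hoechst-labelled nuclei in fixed HepG2 cells. Cells were exposed for 1 h to ten concentrations from 0.39 to 200 uM in 0.5% DMSO. Gain or loss was fitted against DMSO controls.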

[2] = APR_HepG2_MicrotubuleCSK_1hr: Apredica 1-hour HepG2 Assay for Microtubule CSK Stabilty (AID 2282669); conditions: HepG2 microtubule cytoskeleton imaging, actives raise or lower the signal
In short: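 Alpha-tubulin immunofluorescence, imaged by automated high-content microscopy with Hoechst nuclear segmentation, measured cytoskeletal change after 1 h dosing of HepG2 at 0.39–200 uM in 0.5% DMSO. Activity fitted in both directions relative to DMSO.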

[3] = APR_HepG2_NuclearSize_1hr: Apredica 1-hour HepG2 Assay for Nuclear Size (AID 2282670); conditions: high-content imaging, actives raise or lower the signal
In short: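 Nuclear size measured by high-content imaging of Hoechst 33342 nuclear stain after formaldehyde fixation; human HepG2 line exposed 1 hr to compounds at 0.39–200 uM in 0.5% DMSO, with bidirectional curve fitting relative to DMSO.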

[4] = APR_HepG2_P-H2AX_1hr: Apredica 1-hour HepG2 Assay for H2AX Phosphorylation (AID 2282673); conditions: high-content imaging, actives raise or lower the signal
In short: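 Phospho-H2A.x immunofluorescence (1:200, FITC secondary) plus Hoechst nuclear stain, quantified by high-content imaging in HepG2 after 1 hr compound exposure. Ten concentrations, 0.39 to 200 uM, in duplicate with 0.5% DMSO; fit both directions against DMSO.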

[5] = APR_HepG2_MitoMass_1hr: Apredica 1-hour HepG2 Assay for Mitochondrial Mass (AID 2282674); conditions: high-content imaging, actives raise or lower the signal
In short: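 Mitochondrial mass is taken from MitoTracker Red CMXRos (250 nM, 30 min, pre-fixation) fluorescence imaged at 20x in HepG2 cells. Exposure lasted 1 hr across ten concentrations, 0.39 to 200 uM, 0.5% DMSO; DMSO baseline, bidirectional fitting.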

[6] = APR_HepG2_CellCycleArrest_24hr: Apredica 24-hour HepG2 Assay for Cell Cycle Arrest (AID 2282905); conditions: imaging, actives raise or lower the signal;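 also: cell cycle arrest scored as ratio of 2N to 4N nuclear DNA content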
In short: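 Compounds (0.39 to 200 uM, final DMSO 0.5% v/v) are applied to HepG2 cells for 24 hours; cells are then fixed, permeabilized and nuclei labeled with Hoechst 33342. Automated imaging measures DNA content, and activity is fitted in both directions against DMSO.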

[7] = APR_HepG2_StressKinase_1hr: Apredica 1-hour HepG2 Assay for Stress Kinase (AID 2282906); conditions: HepG2 stress kinase (phospho-c-Jun) imaging, actives raise or lower the signal
In short: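 High-content imaging of phospho-c-Jun immunostaining (with Hoechst nuclear identification) after a 1 h exposure of HepG2 cells to 10 concentrations from 0.39 to 200 uM, final DMSO 0.5%. Fitted bidirectionally against DMSO.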

[8] = APR_HepG2_NuclearSize_24hr: Apredica 24-hour HepG2 Assay for Nuclear Size (AID 2282907); conditions: high-content imaging, actives raise or lower the signal
In short: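 Nuclear size is measured by fluorescence high-content imaging of Hoechst-labelled HepG2 nuclei after 24 hr of treatment (0.39–200 uM, 0.5% DMSO). Cells are fixed in 3.7% formaldehyde before staining, and DMSO serves as the baseline for bidirectional curve fitting.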

[9] = APR_HepG2_CellLoss_24hr: Apredica 24-hour HepG2 Assay for Cell Loss (AID 2282908); conditions: high-content imaging
In short: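 Nuclear count serves as the viability measure: treated cells are fixed, permeabilized and labelled with Hoechst 33342, and six images per well are analysed to identify valid nuclei. Doses span 0.39–200 uM, and activity in either direction is scored against DMSO.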

[10] = APR_HepG2_MicrotubuleCSK_24hr: Apredica 24-hour HepG2 Assay for Microtubule CSK Stabilty (AID 2282909); conditions: HepG2 microtubule cytoskeleton imaging, actives raise or lower the signal
In short: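 Compounds were applied to HepG2 cells for 24 hours across 0.39–200 uM in duplicate, with final DMSO at 0.5% v/v. Fixed, permeabilized cells were labeled for alpha-tubulin and nuclei, and tubulin fluorescence was quantified by imaging, fitted bidirectionally against DMSO.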

[11] = APR_HepG2_MitoticArrest_24hr: Apredica 24-hour HepG2 Assay for Mitotic Arrest (AID 2282910); conditions: high-content imaging, actives raise or lower the signal
In short: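 HepG2, 24 hr dosing, 0.39–200 uM, 0.5% DMSO final. Formaldehyde-fixed, Triton-permeabilised, anti-phospho-histone H3 plus Hoechst. ArrayScan imaging at 20x; bidirectional fit vs DMSO baseline.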

[12] = APR_HepG2_MitoMembPot_24hr: Apredica 24-hour HepG2 Assay for Mitochondrial Membrane Potential (AID 2282911); conditions: imaging, actives raise or lower the signal
In short: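 HepG2 cells exposed 24 h to 0.39–200 uM compounds in duplicate, 0.5% v/v DMSO final. MitoTracker Red CMXRos 250 nM loaded 30 min before formaldehyde fixation; high-content imaging at 20x, bidirectional fit versus DMSO.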

[13] = APR_HepG2_MitoMass_24hr: Apredica 24-hour HepG2 Assay for Mitochondrial Mass (AID 2282912); conditions: high-content imaging, actives raise or lower the signal
In short: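 After 24 hr of treatment at 0.39 to 200 uM, HepG2 cells take up 250 nM MitoTracker Red CMXRos for 30 min and are then fixed with 3.7% formaldehyde. Per-well images are quantified, and any change in either direction is scored against solvent.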

[14] = APR_HepG2_p53Act_24hr: Apredica 24-hour HepG2 Assay for p53 Activation (AID 2282913); conditions: high-content imaging, actives raise or lower the signal;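 also: p53 protein immunofluorescence averaged per cell in HepG2 with Hoechst nuclei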
In short: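 HepG2 cells exposed 24 h to compounds at 0.39–200 uM in duplicate, 0.5% v/v DMSO final; fixed, permeabilized, stained with anti-p53 antibody and Hoechst 33342; fluorescence imaging; bidirectional curve fit versus DMSO.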

[15] = APR_HepG2_CellLoss_72hr: Apredica 72-hour HepG2 Assay for Cell Loss (AID 2282915); conditions: high-content imaging
In short: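 HepG2 cells exposed 72 h to compound at 0.39–200 uM (10 concentrations, duplicate) in 0.5% DMSO. Fixed with 3.7% formaldehyde and Hoechst 33342-stained. Imaged at 20x; nuclear count gives cell number, fitted bidirectionally versus DMSO.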

[16] = APR_HepG2_P-H2AX_72hr: Apredica 72-hour HepG2 Assay for H2AX Phosphorylation (AID 2282916); conditions: imaging, actives raise or lower the signal;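 also: phospho-histone H2A.x immunostain intensity per cell marking DNA damage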
In short: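 Human hepatoma HepG2 cells are dosed across ten concentrations (0.39 to 200 uM, 0.5% v/v DMSO) and incubated 72 hr. Phospho-histone H2A.x is then detected by antibody staining alongside c-Jun and Hoechst, and quantified by automated fluorescence imaging.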

[17] = APR_HepG2_CellCycleArrest_1hr: Apredica 1-hour HepG2 Assay for Cell Cycle Arrest (AID 2282666); conditions: high-content imaging, actives raise or lower the signal
In short: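 Cell cycle arrest scored from nuclear DNA content (Hoechst 33342) using high-content imaging of fixed HepG2 cells after 1 h treatment across 0.39–200 uM, in duplicate. Gain or loss fitted relative to 0.5% DMSO.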

[18] = APR_HepG2_MitoticArrest_1hr: Apredica 1-hour HepG2 Assay for Mitotic Arrest (AID 2282672); conditions: high-content imaging, actives raise or lower the signal
In short: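 Ten-point concentration series (0.39 to 200 uM, duplicates, 0.5% v/v DMSO) applied to human HepG2 liver cells for 1 hr. High-content imaging of phospho-histone H3 and Hoechst-stained nuclei after fixation and permeabilization; DMSO-normalised bidirectional fit.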

[19] = APR_HepG2_CellCycleArrest_72hr: Apredica 72-hour HepG2 Assay for Cell Cycle Arrest (AID 2282914); conditions: high-content imaging, actives raise or lower the signal
In short: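 HepG2 cells exposed 72 h in duplicate to 0.39–200 uM compound, 0.5% DMSO final. Formaldehyde-fixed, Hoechst 33342-stained nuclei imaged at 20x, six fields per well; DNA content per valid cell quantified by cell-cycle image analysis, bidirectional fit versus DMSO.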

[20] = APR_HepG2_MitoMembPot_1hr: Apredica 1-hour HepG2 Assay for Mitochondrial Membrane Potential (AID 2282675); conditions: imaging, actives raise or lower the signal
In short: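 Mitochondrial membrane potential read as MitoTracker Red CMXRos intensity by automated imaging of fixed HepG2 cells. Dye at 250 nM for 30 min pre-fixation; compounds 0.39 to 200 uM for 1 hour, duplicate wells, 0.5% DMSO.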

Measured: AC50

CCCOC(=O)c1ccc(C(=O)OCCC)nc1
not listed: [17] | [18] | [19] | [20]
inactive: all other assays above

CCCCC(CC)CN1C(=O)C2C3C=CC(C3)C2C1=O (centres undefined)
active: [10] 72.3 µM | [15] 93.2 µM
not listed: [7] | [20]
inactive: all other assays above

COC(=O)c1cccc(C)c1S(=O)(=O)NC(=O)Nc1nc(OCC(F)(F)F)nc(N(C)C)n1
not listed: [7] | [17] | [19]
inactive: all other assays above

CCSC(=O)N(CC(C)C)CC(C)C
not listed: [7] | [9] | [18] | [20]
inactive: all other assays above

CC(C)(c1ccc(O)cc1)c1ccc(O)cc1
active: [10] 103 µM | [12] 12.7 µM and 30.5 µM and 101 µM | [13] 109 µM and 122 µM | [15] 109 µM [middle of 4 runs] | [16] 114 µM and 105 µM
inactive: [17] | [1] | [2] | [3] | [18] | [4] | [5] | [6] | [8] | [10] | [11] | [12] | [13] | [14] | [16]

COCCO
not listed: [9] | [17] | [18]
inactive: all other assays above

COC(=O)c1c(Cl)nn(C)c1S(=O)(=O)NC(=O)Nc1nc(OC)cc(OC)n1
not listed: [7] | [9] | [17] | [18] | [19]
inactive: all other assays above
